From the supplement of paper PMC6555819

Each sequence was assayed on LXRa homodimer (NR concentration 270 nM) (assay: PBM binding z-score (relative to random genomic background probes); higher = stronger binding; sequences stand for … in GC…GCGATTGACAGCGTAGAATGAAGG).
Outline: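 Binding z-scores take random background probes as their reference. They come from custom Agilent 4×180K protein-binding microarrays incubated 1 h with ligand-free nuclear receptor dimers, with antibodies against each partner (one per run) detecting binding. Scanned fluorescence was regression-normalized.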

Row | Sequence | PBM binding z-score
1 | GCTGACGGGTCAAAGGTTATAGCATGAATAGAAT | 0.433
2 | ATCGAAAGGTTGACGAGGTGAGTATACACCGTTT | -0.233
3 | CCTAATGGGCCATTCAGAGGTCATTGATCATATG | 6.94
4 | CAAACTAGCTCAAGGTCAAAGTCGGTTTGTGCCA | 5.93
5 | TAGCCTAGATCAGATCGGGCCAGTATACGCTATA | -0.829
6 | CCTAGCAGGTCAGGGTCACTCAAGCATTTCGCTT | 0.113
7 | TAGCCTAGGTCATGCGAGCCAGTATAGTGTCGGC | 0.265
8 | CCTACTGGGCCCAAAAGGTCATTGATGCCGATAA | 3.68
9 | TCTAGTTGGTCAAAGGTCACACATTCGAAATGCG | 3.96
10 | AGAATGAGGTTAAGAACAGGGAAACAGAATACAT | 0.291
11 | GATACAGGGTCAAGGCAAGAGTACGCGTATTGAT | 0.251
12 | CCTTACGGGTCAAGCTTATAGCACGGGTGGTACG | -0.087
13 | CTACCAAGGTGAACAAGGTCCTTGATTACTATTC | -0.214
14 | TCTCGGAGGACACGAAAGGTCAGAGCTCGACATC | 3.02
15 | TCTATTAGTTGATTACGGCAACCGAAACAGCGGA | 0.651
16 | ATCGAAAGGTCGGAGGTGAGTATACCCACCCGAA | -0.237
17 | TGAATGAGGTTAAAGTTCAGGGAACGTGGCGTCG | 2.46
18 | CCTTACGGGTCACTCCAGTTTATAGCATCGGAGT | 0.838
19 | ACTAGTAGTTGACTTAGGGCAACCGATACGACGC | -0.428
20 | ACAGACAGGGGAGTGAAGGTAACTCAGCTGGACG | -0.294

Row | Sequence | PBM binding z-score
21 | TAGCCTATGTCATGCGGGCCAGTATAGTGTCGGC | -0.975
22 | CCTACTGGGCCAAAGGTCATTGTTTCCAATGCTC | 4.83
23 | CCGACTGGGGCAAGGTTACCTTAACGCACAGCCA | -0.581
24 | CATACAGGGTCAGATAGGCCAGAGTAGGGACGGC | 0.146
25 | CCAGACAGGTGAGAAGGGAACTCAGCCTCGATTA | 0.111
26 | CTCGAAAGGTCGTGCTCAGTTGAGTATACCAAAC | 0.291
27 | GGAACGAGGGCATTCGAGTTGATAGAATGGCGAT | -0.262
28 | ATCGAAAGGTCGACGAGGTGTGTATACACCGTTT | 0.0715
29 | TCTAGTAGGTTACCAATGGGGCATTCAGCTTTCT | -0.049
30 | GCTAGCAGGGCATTTGGGTCACTCAATGACGGGC | -0.133
31 | ACAGACAAGTGAGTGAAGGTAACTCAGCTGGACG | -0.475
32 | TCGTATAGGTAAAAGGTGAAAGTCGGTGTGGTAA | 0.453
33 | GCTCGGAGGACAAGGTCAGAGCTTTGTCCGTAGA | -0.543
34 | CCGAGTAGGTTATGGCGCATTCAGGCAACGGTGA | -0.0103
35 | CCTACTGGGCCATTCAGACGTCATTGATCATATG | -0.873
36 | AGAATGAGGTTACCAAAAATCAGGGAAACGCTTG | -0.193
37 | CCTCGGAGGACAGAAGTTCAGAGCTGTCCGCTTT | -0.259
38 | GCTTGTAGATCAAGGTTAAGATAGACTAAGCTAA | -0.0877
39 | CAAACTAGGTCAAGAGGTCAAAGTACGCTTCCCG | 5.74
40 | ATCGAAATGTCGACGAGGTGAGTATACACCGTTT | -0.442
